This passage reports sensor-assay potency score (higher = more potent) results from the OligoGym collection.
Further: reference of the scale not given here.

The target of the first assay is FAM73A. In words: pooled miR-30 sensor sort-seq; sequence = guide strand. As to conditions: shRNA.
Sequence TGTACTTGAATAGCGCACCTTC had a sensor-assay potency score (higher = more potent) of 0.381.
Sequence TTGAATAGCGCACCTTCTCAAA yielded a sensor-assay potency score (higher = more potent) of -1.12.
Still for that read-out and setting: as for TAGACAACTACTTGTATGCCTC, the figure is -0.255; as for AACAACTTGAACCTTTGTCTGA, -0.33; as for TTTAATATCATCTTCATCTGCT, 0.76.
TTAAGTATAAGTTCTCTGGAGT came in with a sensor-assay potency score (higher = more potent) of -0.00837.
As to TAATATCATCTTCATCTGCTTT, the sensor-assay potency score (higher = more potent) is -0.807.
TTCTGTTTCAGCACCGACCAAC had a sensor-assay potency score (higher = more potent) of -0.471.
TACTGGAACAACTTGAACCTTT registered a sensor-assay potency score (higher = more potent) of 0.0533.
The sequence TTGAACCTTTGTCTGATGCTGC had a sensor-assay potency score (higher = more potent) of 0.182.

The target of a further assay is FAM75A3. The description is as above. The following applies: shRNA.
Turning to TGATTCGTCCTGAAGCTGCATC, the sensor-assay potency score (higher = more potent) is -0.869.
Regarding TGGTGATTCGTCCTGAAGCTGC, the sensor-assay potency score (higher = more potent) was -1.37.
Consider TAAACTTCTCACTCTTGTGAAT, for which the sensor-assay potency score (higher = more potent) is -1.14.
TTCACTAACAACCTCCTCCATA: the sensor-assay potency score (higher = more potent) is -0.534.
In the case of AAATTCACTAACAACCTCCTCC, the sensor-assay potency score (higher = more potent) is 0.396.
The sequence TTCGTCCTGAAGCTGCATCAGA showed a sensor-assay potency score (higher = more potent) of -0.939.

The next assay addresses FAM89B. Described as above. As to conditions: shRNA.
TGGATTGACTCGTACAGGCCCC gave a sensor-assay potency score (higher = more potent) of -0.992.
In turn, TCCTGGATTGACTCGTACAGGC yielded a sensor-assay potency score (higher = more potent) of -1.73.
The same measure, in the same setting: as for TTGCGCAGCGCGGCCAGCGCTG, the figure is -1.52; as for TTGTAGTCCTGGATTGACTCGT, 0.301; as for TAGTCCTGGATTGACTCGTACA, -1.39.
As for TGTAGTCCTGGATTGACTCGTA, the sensor-assay potency score (higher = more potent) is -0.175.
Take TTAAGGAGGCCGCTGAGGCCGC: the sensor-assay potency score (higher = more potent) is -1.49.
For the sequence TTTGTAGTCCTGGATTGACTCG, the sensor-assay potency score (higher = more potent) is -1.36.
The same measure, in the same setting: as for ATCGGGAGGCTCCTCGTCGTCA, the figure is -1.39.
Consider TGACAGGACGACGCGGGCCGGC, for which the sensor-assay potency score (higher = more potent) was -1.62.
Same read-out and setting: as for AACATCTCCTTGCGCAGCGCGG, the figure is -1.39; as for TCAGGTCTTGGCACAGGTGTTT, -0.832.

The next assay has as its target FAM9C. Described as above. As to conditions: shRNA.
Consider TTTGCAATCTTTTCAATCCTTT, for which the sensor-assay potency score (higher = more potent) was -0.0948.
In turn, ATTCTGTTCTTTATTTCGCTGC registered a sensor-assay potency score (higher = more potent) of -0.428.
For the sequence TTAACTAAACACTGTCATGTGG, the sensor-assay potency score (higher = more potent) came out at 0.189.
For the sequence AACATTTTTAATTCTGTTCTTT, the sensor-assay potency score (higher = more potent) is -0.182.
TTACTGGATCCTTTCCTGCAAG: the sensor-assay potency score (higher = more potent) was -1.19.
As for TTTTGCAATCTTTTCAATCCTT, the sensor-assay potency score (higher = more potent) was 0.00533.
TATTTTAATTTGTTCTTCCTTT returned a sensor-assay potency score (higher = more potent) of -0.236.
The sequence TAACAGGTTTTCTTTCCTCATG returned a sensor-assay potency score (higher = more potent) of -1.34.
As for AATATCTTCTAGCTCCTTGGTA, the sensor-assay potency score (higher = more potent) was -0.174.
Sequence TAACTAAACACTGTCATGTGGT registered a sensor-assay potency score (higher = more potent) of 0.0242.
On to ATCAGTTACATCTCCCTCCTTT, for which the sensor-assay potency score (higher = more potent) is -0.105.
